Measured values taken from PubChem BioAssay AID2132 (NMMLSC, 2009).
Values without a mark were called inactive.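 The calls were made as follows: active = inhibition above 20%; inactive = the rest.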 Peptide text beside a SMILES is read from it. * marks the point of attachment. Cbz = O=C(OCc1ccccc1)*

Assay: yeast 26S proteasome protease site inhibitors – biochemical, fluorogenic peptides, secondary, counter-screen for 26S proteasome disassembly project (AID 2132)
Details: fluorogenic peptide cleavage rate, with Ac-RLR-amc, at 100 µM, active compounds read high

SMILES | inhibition [%]
CC(=O)N1C(=O)C(=C2C=C(C)OC(C)=C2)c2ccccc21 | 20
CC(C)C[C@@H](C=O)NC(=O)[C@H](CC(C)C)NC(=O)[C@H](CC(C)C)NC(=O)OCc1ccccc1 (Cbz-Leu-Leu-Leu-aldehyde) | 5
